Screen size: about 52,000 compounds; about 4,300 (8.3%) were called active. Rule as the data show it: active = survival mostly below about 52% (no sharp cut-off); inactive = mostly above about 56%. Shown is part of a subset that was picked to be rich in actives.

The experiment has as its system DeltatarO mutant. The experiment can be described thus: growth inhibition of S. aureus wild type versus tarO mutant, primary screen, teichoic acid synthesis inhibitors, RN4220, OD600 (AID 463173). The conditions noted are these: OD600, 18 h, hits give low values, screened at 18.75 µg/mL (by protocol).
Turning to `COc1ccc(NC(=O)CCn2nc(-c3ccc(Cl)cc3)c3ccccc3c2=O)cc1`, the survival is 76% (inactive).
With `O=C(NCc1ccccc1Cl)c1ccc(CS(=O)(=O)c2ccc(Br)cc2)o1`, the survival was 127% (inactive).
Consider `CCCCN(C)CCCNC(=O)C1CCN(S(=O)(=O)CC)CC1`, for which the survival was 108% (inactive).
The same measure for `O=C(Nc1nnc(S(=O)(=O)N2CCCC2)s1)c1ccccc1F`: 28% (active).
For the compound `O=S(=O)(N1CCCCC1)N1CCN(c2ccc(F)cc2)CC1`, the survival was 65% (active).
For `O=C(Nc1nnc(S(=O)(=O)N2CCCCCC2)s1)c1ccccc1F`, the survival is 47% (active).
The result for `COc1ccc2c(C)cc(SCC(=O)Nc3nsc(-c4ccc(C(C)(C)C)cc4)n3)nc2c1` reads 56% (inactive).
Take `Cc1nn(-c2ccccc2)c2c1N(CCCC(=O)NCc1ccc(Cl)cc1)C(=O)CS2`: the survival is 94% (inactive).
As to `Cc1ccc(C)c(S(=O)(=O)c2nnn3c2nc(NC2CCCCC2)c2sccc23)c1`, the survival was 40% (inactive).
For the compound `CC(C)(C)c1nnc(NC(=O)CS(=O)(=O)Cc2ccccc2)s1`, the survival was 95% (inactive).
With `CCCn1c(=O)c2sccc2n2c(CCCC(=O)NC3CCCCC3)nnc12`, the survival was 80% (inactive).
`Fc1ccccc1Cc1cn2cc(-c3ccc(Cl)cc3)nc2s1`: the survival was 66% (inactive).
Take `O=C(Nc1ccc2nc(SCC(=O)N3CCOCC3)sc2c1)c1ccc(Cl)cc1`: the survival was 68% (inactive).
The same measure for `COc1ccc2c(c1)sc1ncc(C(=O)NCc3ccccc3F)c(=O)n12`: 101% (inactive); for `O=C(CSc1ncc(CO)n1Cc1ccccc1)Nc1nc2ccccc2s1`: 122% (inactive); for `COc1ccc(NC(=O)CCS(=O)(=O)c2cccc3nonc23)cc1Cl`: 68% (inactive).
As to `CCC(=O)N1c2ccccc2CC1C(=O)NCc1ccc(OC(C)C)cc1` (configuration not stated), the survival was 97% (inactive).
The result for `Cc1ccc(NC(=O)c2cc3c(-c4ccccc4)nn(-c4ccccc4)c3s2)cc1` reads 50% (inactive); that for `COc1ccc2c(c1)-c1nc(NC(=O)c3ccc(C)cc3)sc1CC2`, 5% (active).
Turning to `NC(=O)CSc1ncc2c(n1)-c1ccccc1N(Cc1ccccc1)S2(=O)=O`, the survival was 89% (inactive).
As for `Cc1ccc(Nc2c(-c3cccc(Cl)c3)nc3cccc(C)n23)cc1`, the survival is 49% (inactive).
Consider `Cc1cc2ccccc2n1CCNC(=O)c1ccc(Br)cc1`, for which the survival was 58% (inactive).
Regarding `CCOc1ccc(OCC)c(S(=O)(=O)n2cnc3cc(C)c(C)cc32)c1`, the survival was 104% (inactive).
Turning to `CCCNC(=O)C1CCN(C(=O)N2CC(C)Oc3ccccc32)CC1` (configuration not stated), the survival is 65% (inactive).
Consider `COc1cccc(Cn2c(Oc3cc(C)cc(C)c3)nc3c2c(=O)n(C)c(=O)n3C)c1`, for which the survival was 31% (active).
The result for `COc1ccc(CCNC(=S)N(Cc2ccco2)Cc2cc3cc(OC)c(OC)cc3[nH]c2=O)cc1OC` reads 73% (inactive).
The same measure for `Cc1oc(-c2ccc(C(=O)NCc3ccccc3F)cc2)nc1COc1ccccc1`: 77% (inactive); for `Cc1ccccc1NC(=O)Cn1nc(-c2ccc(F)cc2)c2cnc3ccccc3c21`: 25% (active).
With `CCOC(=O)C1CC1c1ccccc1` (configuration not stated), the survival is 81% (inactive).
The result for `COC(=O)CC1Oc2ccc(C)cc2-n2cc(-c3ccc(F)cc3)nc21` (configuration not stated) reads 56% (active); that for `CCc1ccc(CNC(=O)c2cc3c(=O)oc4ccc(C)cc4c3s2)cc1`, 82% (inactive).
With `COc1ccc(CC(=O)NCc2ccc3c(c2)CCN3C(=O)c2ccc(C)cc2)cc1OC`, the survival was 99% (inactive).
As for `CCCCCCSc1n[nH]c(=O)[nH]c1=O`, the survival is 78% (inactive).
As for `CCOc1ccc(NC(=O)CCc2c(C)nc3nc(-c4cc(OC)cc(OC)c4)nn3c2C)cc1`, the survival is 78% (inactive).
In the case of `COc1ccc(S(=O)(=O)NCCc2nnc3ccc(SCC(=O)Nc4cc(C)cc(C)c4)nn23)cc1`, the survival is 63% (active).
Consider `Cc1ccc(C)c(NC(=O)CSc2ncc3c(n2)-c2ccc(Cl)cc2N(C)S3(=O)=O)c1`, for which the survival was 74% (inactive).
As to `CCCCNC(=O)c1ccc2c(c1)N(CC)C(=O)c1ccccc1S2`, the survival was 102% (inactive).
With `CCCSc1ncc(Cl)c(C(=O)Nc2sc3c(c2C(=O)OC)CCCC3)n1`, the survival was 53% (inactive).
The same measure for `CCOc1ccc(N(C(=O)c2ccccc2F)S(=O)(=O)c2ccc3c(c2)n(C)c(=O)n3C)cc1`: 47% (inactive); for `COc1cccc(CNS(=O)(=O)c2ccc3c(c2)C(C(C)C)C(=O)N3)c1` (configuration not stated): 129% (inactive).
The same measure for `Cc1nn(C)c(C)c1S(=O)(=O)N(CC(=O)Nc1ccc(F)cc1F)c1ccc(C(C)C)cc1`: 94% (inactive).
On to `CCCNS(=O)(=O)c1ccc(CCC(=O)NCC2CCCO2)cc1` (configuration not stated), for which the survival is 89% (inactive).
As for `O=C(CNS(=O)(=O)c1cccs1)N1CCN(c2ccccc2Cl)CC1`, the survival was 45% (active).
In the case of `Cc1nn(-c2ccc(F)cc2)c(-n2cccc2)c1C(=O)NCCCN1CCN(c2cccc(Cl)c2)CC1`, the survival was 94% (inactive).
The same measure for `COc1cccc(N=Nc2c(O)[nH]c(=O)[nH]c2=O)c1`: 101% (inactive); for `COc1ccc(NC(=O)Cn2cc(C(=O)c3ccccc3)c(=O)c3cc(OC)ccc32)c(OC)c1`: 92% (inactive); for `COC(=O)c1ccccc1NC(=O)CCC(=O)N1CC(C)Sc2ccccc21` (configuration not stated): 42% (active).
The same measure for `CNS(=O)(=O)c1cc(-c2nnc(Nc3cc(C)ccc3C)c3ccccc23)ccc1C`: 69% (inactive).
As to `O=C(NC1CCCCCC1)C1CCN(C(=O)N2CCOc3ccc(Cl)cc32)CC1`, the survival is 46% (active).
For the compound `CC(=O)c1ccc(NC(=O)CCc2c(C)nc3cc(-c4ccc(Cl)cc4)nn3c2C)cc1`, the survival was 47% (inactive).
In the case of `Cc1ccc(C(=O)NCCC(C)C)cc1NC(=O)c1nsc2ccccc12`, the survival was 73% (inactive).
The result for `CCN(Cc1ccccc1)C(=O)c1cc2ccc3cccnc3c2[nH]1` reads 49% (inactive); that for `CSc1nc(N)c(C#N)c(C(C)C)c1C#N`, 75% (inactive); that for `COc1cccc(C(=O)N(Cc2cccnc2)c2nc3c(OC)ccc(C)c3s2)c1OC`, 73% (inactive).
As for `O=C(NCCc1ccccc1)c1ccc(CS(=O)Cc2ccc(Cl)cc2)o1` (configuration not stated), the survival is 74% (inactive).
For the compound `CCOC(=O)COc1ccc([N+](=O)[O-])cc1-c1ccnc2cc(-c3ccc(C)cc3)nn12`, the survival was 76% (inactive).
Consider `CC1CCN(c2ncnc3c2nnn3C)CC1`, for which the survival is 92% (inactive).
In the case of `Cc1cc(NC(=O)c2ccc(Br)o2)cc(-c2nc3ccccc3o2)c1O`, the survival was 98% (inactive).
As to `CC(=O)c1ccc(NC(=O)CCCSc2nc(-c3ccco3)cc(C(F)(F)F)n2)cc1`, the survival is 98% (inactive).
For the compound `CS(=O)(=O)NCCc1csc2nc(-c3ccccc3)nn12`, the survival is -2% (active).
`CCCOc1ccc(Cn2c(=O)sc3ccccc32)cc1`: the survival is -1% (active).
The result for `COc1ccc(OC)c(CNc2nc3ccc(C)cc3n3nnnc23)c1` reads 88% (inactive); that for `CCOC(=O)c1ccc(N2C(=O)c3n[nH]c(C)c3C2c2ccc(OCC)cc2)cc1` (configuration not stated), 52% (inactive); that for `CCn1cc(S(=O)(=O)c2cc(C)cc(C)c2)c(=O)c2cc(F)c(N3CCCC3)cc21`, 109% (inactive).
For `COc1ccc(N2CCN(S(=O)(=O)c3csc(C(N)=O)c3)CC2)cc1`, the survival was 90% (inactive).
In the case of `COC(=O)c1ccccc1NC(=O)CSc1cc(-c2ccccc2)nc(C)n1`, the survival was 71% (inactive).
Take `COc1cccc(NC(=O)Cn2cc(C(=O)c3ccc(F)cc3)c(=O)c3cc(OC)ccc32)c1`: the survival is 92% (inactive).
Take `Clc1ccc(-c2noc3ncnc(NC4CCCCC4)c23)cc1`: the survival was 21% (active).
As for `CN(C)c1cccc(C(=O)Nc2nc3ccc(S(=O)(=O)NC(C)(C)C)cc3s2)c1`, the survival is 47% (active).
As for `O=C(O)c1ccc(N=NSCCO)cc1`, the survival is 79% (inactive).
For the compound `Cc1ccc(-n2ncc(C(=O)N3CCN(c4ncccn4)CC3)c2C2CCN(C(=O)OC(C)(C)C)CC2)cc1`, the survival is 80% (inactive).
The result for `COc1ccc(C(=O)Nc2nnc(S(=O)(=O)N3CCN(c4ccc(C)cc4)CC3)s2)cc1` reads 48% (active).
For the compound `CCOc1ccc(-n2nc(CO)c(C(=O)NCc3cccnc3)n2)cc1`, the survival was 44% (active).
Turning to `O=c1[nH]c2ccc(NCc3ccccc3F)cc2[nH]1`, the survival is 94% (inactive).
The result for `Cc1cccc(N(CC(=O)NCCc2ccccc2)S(=O)(=O)c2ccccc2)c1C` reads 56% (active); that for `N#C/C(=C\c1ccc(F)cc1)C(=O)NCC1CCCO1` (configuration not stated), 68% (inactive).
The result for `CCc1ccc(-n2c(=O)c3c4c(sc3n(Cc3ccc(F)cc3)c2=O)CCCC4)cc1` reads 42% (inactive); that for `CCc1ccc2oc(-c3cccc(NC(=O)c4cc5ccccc5o4)c3)nc2c1`, 14% (active).
As to `CC1=CCC(C(=O)Nc2nc3ccccc3s2)C(C(=O)O)C1` (configuration not stated), the survival was 49% (inactive).
As for `CCCCCCNc1nc(Oc2ccccc2)nc(Oc2ccccc2)n1`, the survival is 62% (inactive).
On to `O=C(COc1ccc(Cl)cc1)Nc1ccc(C(=O)OCc2cc(=O)n3ccsc3n2)cc1`, for which the survival is 88% (inactive).
The result for `COc1ccc(NS(=O)(=O)c2ccc(N3CCCCS3(=O)=O)cc2)cc1Cl` reads 71% (inactive); that for `COc1cccc2cc(-c3nc(-c4ccc(C)cc4)c(C)s3)c(=O)oc12`, 46% (active); that for `CCC(=O)N1CCc2cc(Br)cc(S(=O)(=O)CCC(=O)NCCc3ccccc3Cl)c21`, 72% (inactive).
Turning to `Cc1ccc(OCCCn2c(C3CC(=O)N(c4cccc(Cl)c4)C3)nc3ccccc32)c(C)c1` (configuration not stated), the survival was 76% (inactive).
Turning to `COc1cccc(NC(=O)CCc2nc3c(C)nn(-c4ccc(C)cc4)c3n(C)c2=O)c1`, the survival is 81% (inactive).
On to `C=CCSc1nc2sc3c(c2c(=O)n1CC=C)CCCC3`, for which the survival is 98% (inactive).
In the case of `COc1cc(NC(=O)CSc2nc3ncccc3o2)cc(OC)c1`, the survival was 64% (inactive).
For `COc1ccc(S(=O)(=O)c2nnn(-c3cccc(Cl)c3)c2N)cc1`, the survival was 56% (inactive).
On to `COc1ccc(-c2nnc(SCCOc3ccccc3C)o2)cc1OC`, for which the survival is 64% (inactive).
Take `O=C(CSC1=NC(=O)C(c2ccccc2)C(=O)N1)Nc1nncs1` (configuration not stated): the survival is 70% (inactive).
On to `COc1cc(C2c3c(-c4c(C)cc(C)cc4O)n[nH]c3C(=O)N2CCCOC(C)C)cc(OC)c1OC` (configuration not stated), for which the survival was 86% (inactive).

The values are drawn from PubChem BioAssay AID463173 (ICCB-Longwood Screening Facility, Harvard Medical School, 2010).
